Test [1] is described as follows: rapamycin-like changes in RPL19A-GFP expression – cell-based, S. cerevisiae, multiplex flow cytometry, primary screen (AID 1862).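 Further: lower values mimic rapamycin by blocking the RPL19A rise seen in DMSO cells.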 The settings on record: S. cerevisiae RPL19A-GFP strain, flow cytometry fluorescence, 3 h; at 10 µM; stronger effect = lower value. (In general: Flow cytometry measures light scatter and fluorescence of single cells or particles in a stream.)
Test [2] in a line: TOR pathway RTG branch CIT2 reporter changes – S. cerevisiae, GFP fusion, multiplex flow cytometry, primary screen (AID 1870;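 active means percent response above a set limit, the screen-wide mean plus 3 SD, cut at about 130% in these data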;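 further: barcoded CIT2-GFP strain pooled with four other GFP strains with rapamycin as positive control; median GFP fluorescence per well over plate mean of DMSO wells so 100% = DMSO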). The settings on record: S. cerevisiae CIT2-GFP expression, 3 h, at 10 µM, stronger effect = higher value.
A short description of test [3]: TOR pathway LAP4-GFP level changes – S. cerevisiae, multiplex flow cytometry, primary screen (AID 1873;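 active means GFP signal, as percent of the solvent control, above the screen mean plus 3 SD, about 149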). The settings on record: S. cerevisiae LAP4-GFP expression, 3 h, at 10 µM, stronger effect = higher value.
Test [4] in a line: yeast AGP1-GFP level changes, GLN3 branch – cell-based, multiplex flow cytometry, S. cerevisiae, primary screen (AID 1887;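 active means GFP signal above the screen-wide mean plus 3 SD, that is over about 124.5% of the solvent control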;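 further: AGP1-GFP fusion strain of S. cerevisiae within a five-strain barcoded multiplex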). The following applies: 3 h, at 10 µM, stronger effect = higher value.
Test [5] can be described thus: reduced mouse 2C T cell binding to pMHC/ICAM-1 vesicles – MLPCN validation set, flow cytometry, LFA-1/ICAM-1 modulator project, pilot screen (AID 2523;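 active means response below a set limit, under 55% cells CD8-positive and vesicle-bound, and CD8 cells' 90th-percentile brightness under 279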;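 on vesicle binding response: mean PE anti-B7-1 fluorescence of CD8+ cells relative to row control; 100% = QL9-loaded vesicles with DMSO vehicle in the same plate row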). The settings on record: 2C mouse CD8+ T cells, at 7 µM, stronger effect = lower value; double positive events: measured here: CD8+/vesicle+ event percentage.
Test [6] addresses Integrin beta-1 (Homo sapiens) + Integrin alpha-4 (Homo sapiens) (UniProt P13612+P05556). The test can be described thus: alpha4beta1 integrin LIBS antibody binding reduction – U937 cells, HUTS-21 mAb, flow cytometry, validation set, VLA-4 allosteric modulator project, pilot screen (AID 2674;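 active means inhibition above 50%, about 3 SD of the validation set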;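 further: antibody binding induced by the VLA-4 ligand LDV present at three times its Kd; 0% = LDV ligand with antibody and no compound and 100% = antibody without LDV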). The settings on record: HUTS-21 LIBS mAb binding, at 6.7 µM, stronger effect = higher value, binding induced by LDV ligand.

Test [7] in a line: calorie-restriction mimetic ROS inhibitors, yeast – validation compound set, pilot screen (AID 2706;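 active means superoxide response below 65% of plate, a cut near 3 SD across the whole screen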;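 further: yeast exposed to compound for one week at 30 degrees C before staining; 100% = mean of all compound wells on the same plate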). The following applies: S. cerevisiae aging, superoxide DHE fluorescence; at 10 µM, stronger effect = lower value.
Test [8] concerns the target Beta-adrenergic receptor kinase 1 (Homo sapiens) (UniProt P25098). The test can be described thus: GRK2 binders displacing RNA aptamer, biochemical, validation, human GRK2, bead flow cytometry (AID 488806;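 active means aptamer binding inhibition above 30%, about 3 SD of noise from non-fluorescent compounds; inactive means inhibition at or below 30%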). The following applies: bead-bound GRK2, FAM-aptamer displacement, at 10 µM, stronger effect = higher value.
Test [9] addresses Beta-2 adrenergic receptor (Homo sapiens) (UniProt P07550). Put plainly: agonist-induced loss of surface beta2AR – cell-based, FAP fluorogen, flow cytometry, validation set, pilot screen (AID 504459;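 active means percent response above 42, roughly 3 SD of non-fluorescent test compounds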;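 further: agonist-driven loss of surface beta2AR via internalization measured by FAP dye flow cytometry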). The following applies: Am2.2-beta2AR cells, at 10 µM, stronger effect = higher value.
The target in test [10] is AP-2 complex subunit beta (Homo sapiens) (UniProt P63010). The test can be described thus: beta-arrestin/AP2 interaction blockers – biochemical, validation set, GST-AP2 beads, flow cytometry, pilot screen (AID 504541;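 active means inhibition above 54%, about 3 SD of non-fluorescent compounds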;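 further: AP2 carries R879A mutation and is captured from E. coli lysate; bead-bound FITC arrestin peptide fluorescence measuring arrestin peptide binding to AP2; 0% = DMSO wells and 100% = excess unlabeled arrestin peptide control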). The settings on record: FITC arrestin peptide, at 10 µM, stronger effect = higher value, AP2 beta2 appendage fragment, R879A mutant.
Chain of AP-2 complex subunit beta (Homo sapiens) (P63010 whole entry, looked up, the tested form may be a part, one chain of several): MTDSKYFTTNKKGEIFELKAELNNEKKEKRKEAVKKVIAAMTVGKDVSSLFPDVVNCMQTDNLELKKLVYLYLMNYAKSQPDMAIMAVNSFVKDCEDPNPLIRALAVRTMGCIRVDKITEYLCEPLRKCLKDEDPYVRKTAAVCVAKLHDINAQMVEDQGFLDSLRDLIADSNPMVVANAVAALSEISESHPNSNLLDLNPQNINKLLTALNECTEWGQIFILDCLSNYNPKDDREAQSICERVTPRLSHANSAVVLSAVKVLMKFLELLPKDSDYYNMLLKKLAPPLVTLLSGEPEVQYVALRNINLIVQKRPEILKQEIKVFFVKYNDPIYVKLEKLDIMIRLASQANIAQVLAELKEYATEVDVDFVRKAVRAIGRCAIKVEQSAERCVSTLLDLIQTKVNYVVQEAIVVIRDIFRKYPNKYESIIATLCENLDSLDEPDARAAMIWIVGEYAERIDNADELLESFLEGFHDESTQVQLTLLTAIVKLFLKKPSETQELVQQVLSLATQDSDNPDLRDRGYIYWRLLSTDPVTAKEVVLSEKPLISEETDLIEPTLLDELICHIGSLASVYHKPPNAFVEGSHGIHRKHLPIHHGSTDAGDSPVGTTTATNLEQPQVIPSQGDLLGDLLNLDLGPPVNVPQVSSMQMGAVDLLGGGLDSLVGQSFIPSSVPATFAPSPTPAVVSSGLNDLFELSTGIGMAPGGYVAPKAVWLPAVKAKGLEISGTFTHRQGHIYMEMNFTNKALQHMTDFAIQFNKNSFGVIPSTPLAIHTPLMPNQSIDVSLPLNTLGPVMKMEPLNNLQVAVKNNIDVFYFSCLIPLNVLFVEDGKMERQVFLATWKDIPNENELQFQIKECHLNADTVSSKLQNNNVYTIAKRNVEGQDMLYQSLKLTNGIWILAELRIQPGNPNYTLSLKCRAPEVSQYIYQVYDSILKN
Test [11] is described as follows: cytosolic pH regulators acting via V-ATPase – S. cerevisiae, pHLuorin, HTS validation (AID 504600; in the data active means response above about 15%;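 further: plate controls were DMSO for no effect and reference compound for full effect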). The following applies: V-ATPase proton transport, at 10 µM, stronger effect = higher value.
For test [12], the system named is anti-desmoglein-3 scFv antibody binding to human DSG3. The test can be described thus: blockers of pathogenic pemphigus antibody–desmoglein-3 binding – biochemical, validation compound set, bead-based, flow cytometry, pilot screen (AID 588368;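 active means binding below the plate cutoff, the plate median minus 3 SD, with a reading above zero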;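 further: signal is the median channel fluorescence of bead-bound GFP antibody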). The following applies: Protein G beads, DSG3-Fc, scFv-GFP binding, at 10 µM, stronger effect = lower value.
The nature of test [13]: Nile Red efflux blockade in pump-expressing yeast – validation compound set, multiplex, phenotypic, pilot screen (AID 588506;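 active means efflux inhibition above 0.42, the validation set average plus 4 SD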;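 further: Nile Red retained in cells so higher fluorescence means more efflux inhibition; 0 = negative control wells and 1 = enniatin B 25 µM full block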). The following applies: S. cerevisiae pump-expressing triplex, Nile Red efflux flow cytometry; at 10 µM; stronger effect = higher value; the pumps come from Candida albicans.
Test [14] has as its target ATP-binding cassette sub-family B member 6 (Homo sapiens) (UniProt Q9NP58). Put plainly: blockers of ABCB6-driven porphyrin uptake – K562-ABCB6 cells, flow cytometry, validation set, pilot screen (AID 588550;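 active means inhibition above the screen-wide mean plus 3 SD, about 51%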;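 further: 0% = DMSO wells and 100% = benzethonium chloride 70 µM positive control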). The settings on record: K562-ABCB6 porphyrin accumulation, 1 h, at 10 µM, stronger effect = higher value.
A short description of test [15]: AML differentiation inducers, ER-HoxA9 marrow cells – cell-based, GFP/MAC1 double positive, flow cytometry, validation set, primary screen (AID 588685;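 active means differentiation response of at least 50%, scaled between solvent and reference control, from cells with both markers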;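 further: compound exposure lasts four days before antibody staining and flow analysis; 0% = DMSO wells and 100% = 5 µM fulvestrant positive control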). The settings on record: stronger effect = higher value, normalized: vehicle 0, fulvestrant 100.
A short description of test [16]: TOR pathway GLN3 branch reporter MEP2-GFP changes – S. cerevisiae, multiplex flow cytometry, primary screen (AID 1867;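 active means GFP response, as percent of the DMSO control, above the screen-wide mean plus 3 SD, about 139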;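 further: median GFP channel fluorescence of barcode-gated MEP2-GFP cells measured by flow cytometry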). The settings on record: S. cerevisiae MEP2-GFP strain, 3 h, at 10 µM, stronger effect = higher value, 100% means same as DMSO wells.

A word on the inhibition: it is the change of the read-out against control, counted positive when it falls.

Results filed as inconclusive are left out. Activity calls are given as the source filed them. Unless noted, no stated cut-off is given here; in the data, active means percent of DMSO control GFP below about 86%; inactive means the rest, inconclusive results apart.

Chain of ATP-binding cassette sub-family B member 6 (Homo sapiens) (Q9NP58 whole entry, looked up): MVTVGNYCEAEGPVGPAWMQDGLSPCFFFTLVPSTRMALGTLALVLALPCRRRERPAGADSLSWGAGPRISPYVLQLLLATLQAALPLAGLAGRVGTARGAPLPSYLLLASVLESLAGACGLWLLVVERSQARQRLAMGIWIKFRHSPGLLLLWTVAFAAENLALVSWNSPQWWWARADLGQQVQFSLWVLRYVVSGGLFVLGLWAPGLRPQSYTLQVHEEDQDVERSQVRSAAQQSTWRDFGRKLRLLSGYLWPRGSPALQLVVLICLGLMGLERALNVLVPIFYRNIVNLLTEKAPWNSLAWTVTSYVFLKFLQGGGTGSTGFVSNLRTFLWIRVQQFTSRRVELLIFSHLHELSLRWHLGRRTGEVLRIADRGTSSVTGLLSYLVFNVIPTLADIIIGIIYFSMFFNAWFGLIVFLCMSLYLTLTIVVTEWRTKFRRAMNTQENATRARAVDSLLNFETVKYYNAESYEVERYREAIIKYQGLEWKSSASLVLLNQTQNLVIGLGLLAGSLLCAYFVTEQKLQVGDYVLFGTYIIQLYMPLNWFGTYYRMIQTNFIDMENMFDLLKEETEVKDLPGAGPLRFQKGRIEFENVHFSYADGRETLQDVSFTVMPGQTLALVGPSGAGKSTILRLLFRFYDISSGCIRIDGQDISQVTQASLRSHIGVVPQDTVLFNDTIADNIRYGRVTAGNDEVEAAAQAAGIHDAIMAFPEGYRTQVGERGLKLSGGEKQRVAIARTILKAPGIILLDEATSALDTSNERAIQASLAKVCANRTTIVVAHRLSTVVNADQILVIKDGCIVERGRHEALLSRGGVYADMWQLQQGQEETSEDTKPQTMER
Chain of Beta-2 adrenergic receptor (Homo sapiens) (P07550 whole entry, looked up): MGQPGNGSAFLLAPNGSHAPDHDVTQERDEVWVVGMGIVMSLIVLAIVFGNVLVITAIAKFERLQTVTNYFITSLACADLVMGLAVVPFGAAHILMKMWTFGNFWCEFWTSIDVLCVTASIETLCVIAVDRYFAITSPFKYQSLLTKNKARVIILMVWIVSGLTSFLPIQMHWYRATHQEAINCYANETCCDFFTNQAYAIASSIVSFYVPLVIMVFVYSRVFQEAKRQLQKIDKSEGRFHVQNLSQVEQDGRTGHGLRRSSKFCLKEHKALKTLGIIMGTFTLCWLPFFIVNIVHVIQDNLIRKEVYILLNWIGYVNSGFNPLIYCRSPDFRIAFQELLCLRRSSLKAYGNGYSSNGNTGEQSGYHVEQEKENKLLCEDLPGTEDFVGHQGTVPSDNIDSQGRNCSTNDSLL
Chain of Integrin beta-1 (Homo sapiens) + Integrin alpha-4 (Homo sapiens) (P05556 whole entry, looked up): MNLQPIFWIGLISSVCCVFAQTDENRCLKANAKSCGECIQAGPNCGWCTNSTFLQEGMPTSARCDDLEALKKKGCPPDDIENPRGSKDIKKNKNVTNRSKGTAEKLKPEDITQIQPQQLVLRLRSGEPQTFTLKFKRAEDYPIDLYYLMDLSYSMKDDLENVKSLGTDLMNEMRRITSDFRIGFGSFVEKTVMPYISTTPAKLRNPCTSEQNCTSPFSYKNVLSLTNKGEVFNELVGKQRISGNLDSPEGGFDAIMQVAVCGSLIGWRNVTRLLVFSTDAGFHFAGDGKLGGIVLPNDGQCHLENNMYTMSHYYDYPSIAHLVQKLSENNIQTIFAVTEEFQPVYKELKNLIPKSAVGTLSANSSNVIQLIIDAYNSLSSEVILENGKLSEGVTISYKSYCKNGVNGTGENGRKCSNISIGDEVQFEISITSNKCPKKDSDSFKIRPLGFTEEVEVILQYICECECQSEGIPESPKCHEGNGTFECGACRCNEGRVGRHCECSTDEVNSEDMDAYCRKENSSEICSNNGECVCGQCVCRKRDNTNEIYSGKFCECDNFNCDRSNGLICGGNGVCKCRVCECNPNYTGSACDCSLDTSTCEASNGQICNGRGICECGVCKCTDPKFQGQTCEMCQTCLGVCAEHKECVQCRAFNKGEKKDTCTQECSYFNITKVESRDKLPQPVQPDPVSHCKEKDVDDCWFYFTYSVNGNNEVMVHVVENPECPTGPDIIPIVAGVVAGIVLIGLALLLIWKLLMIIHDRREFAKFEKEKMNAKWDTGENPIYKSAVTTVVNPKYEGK
Chain of Integrin beta-1 (Homo sapiens) + Integrin alpha-4 (Homo sapiens) (P13612 whole entry, looked up): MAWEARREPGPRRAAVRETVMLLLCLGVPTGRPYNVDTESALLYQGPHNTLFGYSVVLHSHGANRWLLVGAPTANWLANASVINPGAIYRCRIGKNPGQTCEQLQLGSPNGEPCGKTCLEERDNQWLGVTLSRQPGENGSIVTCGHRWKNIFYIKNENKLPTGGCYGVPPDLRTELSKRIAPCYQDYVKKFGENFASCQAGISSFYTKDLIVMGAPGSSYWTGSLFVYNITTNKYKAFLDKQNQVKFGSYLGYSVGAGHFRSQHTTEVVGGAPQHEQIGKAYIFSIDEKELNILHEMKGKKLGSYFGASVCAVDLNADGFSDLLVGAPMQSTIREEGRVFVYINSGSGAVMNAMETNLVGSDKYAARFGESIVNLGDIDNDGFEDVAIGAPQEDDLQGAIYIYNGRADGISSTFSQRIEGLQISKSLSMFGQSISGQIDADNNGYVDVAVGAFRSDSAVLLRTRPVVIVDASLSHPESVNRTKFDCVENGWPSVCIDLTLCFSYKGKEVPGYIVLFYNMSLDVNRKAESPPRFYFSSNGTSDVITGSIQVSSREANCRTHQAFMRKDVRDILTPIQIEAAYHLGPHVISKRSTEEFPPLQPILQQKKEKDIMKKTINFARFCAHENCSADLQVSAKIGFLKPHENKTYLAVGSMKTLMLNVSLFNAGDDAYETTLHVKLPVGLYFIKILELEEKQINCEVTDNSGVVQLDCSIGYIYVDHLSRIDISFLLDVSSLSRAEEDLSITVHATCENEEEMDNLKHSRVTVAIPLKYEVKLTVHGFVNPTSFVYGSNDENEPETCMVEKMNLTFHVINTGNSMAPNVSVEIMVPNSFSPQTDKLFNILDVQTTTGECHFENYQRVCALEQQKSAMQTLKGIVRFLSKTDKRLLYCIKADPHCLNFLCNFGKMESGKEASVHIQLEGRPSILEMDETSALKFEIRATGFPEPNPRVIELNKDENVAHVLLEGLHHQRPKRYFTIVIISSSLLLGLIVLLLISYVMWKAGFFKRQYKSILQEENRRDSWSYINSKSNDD
Chain of Beta-adrenergic receptor kinase 1 (Homo sapiens) (P25098 whole entry, looked up): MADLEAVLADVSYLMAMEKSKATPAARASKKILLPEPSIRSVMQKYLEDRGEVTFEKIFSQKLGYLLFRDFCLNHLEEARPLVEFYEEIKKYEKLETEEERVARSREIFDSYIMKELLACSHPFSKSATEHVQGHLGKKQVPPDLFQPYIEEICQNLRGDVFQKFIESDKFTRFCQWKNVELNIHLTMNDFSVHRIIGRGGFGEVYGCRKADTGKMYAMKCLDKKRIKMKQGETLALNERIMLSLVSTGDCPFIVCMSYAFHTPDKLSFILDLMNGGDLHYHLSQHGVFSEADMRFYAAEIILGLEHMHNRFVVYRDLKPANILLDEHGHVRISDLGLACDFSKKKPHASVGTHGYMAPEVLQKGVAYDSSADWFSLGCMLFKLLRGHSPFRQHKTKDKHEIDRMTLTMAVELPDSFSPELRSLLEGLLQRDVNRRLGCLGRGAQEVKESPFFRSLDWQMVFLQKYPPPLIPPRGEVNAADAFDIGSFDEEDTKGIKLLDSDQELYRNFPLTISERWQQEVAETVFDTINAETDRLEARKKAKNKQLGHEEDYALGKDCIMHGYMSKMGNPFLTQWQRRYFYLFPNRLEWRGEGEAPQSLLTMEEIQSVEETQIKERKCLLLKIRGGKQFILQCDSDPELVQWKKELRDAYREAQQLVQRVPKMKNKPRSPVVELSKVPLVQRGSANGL

Consider `COc1cc(/C=C/C(=O)N2CCCC2)cc(OC)c1OC`, for which the percent of DMSO control GFP in test [1] is 106% (inactive). For the same molecule, the percent response of DMSO control in test [2] was 107% (inactive). For the same molecule, the GFP response vs DMSO in [3] was 76.9% (inactive). Further, in [4], the GFP response, % of DMSO was 100% (inactive). For the same molecule, the double positive events in test [5] was 61.5%. Also, the vesicle binding response in test [5] was 29.3% (inactive). Also, the inhibition in [6] is 6.81% (inactive); in test [10], -0.17% (inactive); in test [14], -1% (inactive). Besides, the superoxide response (% of plate) in [7] is 95.8% (inactive). Also, the aptamer binding inhibition in [8] is 5% (inactive). Also, the response in [9] is -5.19% (inactive); in [11], 0.86% (inactive). For the same molecule, the binding (% of control) in test [12] was 95.1% (inactive). The efflux inhibition (fraction of control) in [13] is 0.02 (inactive). The differentiation response in [15] was 12.9% (inactive).

On to `CC(=O)OC[C@H]1O[C@@H](n2ncc(=O)[nH]c2=O)[C@H](OC(C)=O)[C@@H]1OC(C)=O`, for which, in test [1], the percent of DMSO control GFP is 94.8% (inactive). Also, the GFP response vs DMSO is 114% (inactive) in test [16] and 78.1% (inactive) in test [3]. In addition, the percent response of DMSO control in test [2] was 119% (inactive). Also, the double positive events in test [5] came to 53.4%. Besides, the vesicle binding response in [5] was 78.5% (active). Further, the inhibition in test [6] is 5.49% (inactive); in [10] it was -6.69% (inactive); in test [14], -40% (inactive). Also, in test [7], the superoxide response (% of plate) was 105% (inactive). For the same molecule, the aptamer binding inhibition in test [8] is 6% (inactive). Besides, the response in test [9] is -6.75% (inactive); in test [11] it was -0.17% (inactive). Also, in test [12], the binding (% of control) is 109% (inactive). Further, the efflux inhibition (fraction of control) in test [13] was -0.13 (inactive). Besides, the differentiation response in [15] is 20.5% (inactive).

On to `CC1CCCc2sc3ncn(N)c(=N)c3c21` (centres undefined), for which, in test [1], the percent of DMSO control GFP is 103% (inactive). For the same molecule, the percent response of DMSO control in [2] was 105% (inactive). In test [4], the GFP response, % of DMSO is 87.1% (inactive). For the same molecule, the double positive events in [5] turned out to be 62.2%. For the same molecule, the vesicle binding response in [5] is 246% (inactive). In addition, the figures for the inhibition in test [6], in test [10] and in test [14] were -3.16% (inactive), -3.27% (inactive) and 7% (inactive), respectively. Besides, the superoxide response (% of plate) in test [7] is 94.2% (inactive). Further, in test [8], the aptamer binding inhibition is 4% (inactive). Also, the figures for the response in [9] and in test [11] were 31.1% (inactive) and 3.56% (inactive), respectively. In addition, the binding (% of control) in test [12] is 98.2% (inactive). In [13], the efflux inhibition (fraction of control) is -0.24 (inactive). In [15], the differentiation response was -4% (inactive).

For the molecule `CC(NCCC(c1ccccc1)c1ccccc1)c1ccccc1` (centres undefined), in [1], the percent of DMSO control GFP is 92.6% (inactive). Moreover, the GFP response vs DMSO was 122% (inactive) in test [16] and 68.8% (inactive) in [3]. Further, the percent response of DMSO control in [2] is 111% (inactive). Besides, the double positive events in [5] was 64.4%. The vesicle binding response in test [5] was 167% (inactive). For the same molecule, the inhibition in test [6] was 6.46% (inactive); in test [10] it was 0.65% (inactive); in [14], 9% (inactive). Further, the superoxide response (% of plate) in test [7] was 95.5% (inactive). Moreover, in test [8], the aptamer binding inhibition is -3% (inactive). The response is 24.3% (inactive) in test [9] and 13.1% (inactive) in [11]. Further, the binding (% of control) in test [12] is 116% (inactive). Moreover, in test [13], the efflux inhibition (fraction of control) is 0.19 (inactive). Further, the differentiation response in test [15] is -0.82% (inactive).

Turning to `Cc1cc(C(C)(C)C)cc(C)c1CC1=NCCN1`, the percent of DMSO control GFP in test [1] was 93.7% (inactive). The figures for the GFP response vs DMSO in test [16] and in [3] were 133% (inactive) and 77.6% (inactive), respectively. In addition, in test [2], the percent response of DMSO control is 96.6% (inactive). This molecule also had a double positive events in test [5] of 62.8%. The vesicle binding response in test [5] is 214% (inactive). Also, the inhibition was 18.1% (inactive) in [6], 5.97% (inactive) in [10] and 10% (inactive) in [14]. For the same molecule, the superoxide response (% of plate) in [7] was 104% (inactive). Besides, the aptamer binding inhibition in test [8] was 1% (inactive). Further, the response is -5.36% (inactive) in test [9] and -7.49% (inactive) in [11]. In addition, the binding (% of control) in test [12] is 98.5% (inactive). Further, the efflux inhibition (fraction of control) in [13] is 0.12 (inactive). The differentiation response in test [15] is 2.46% (inactive).

Values taken from PubChem BioAssay.
